An excerpt weighted towards active compounds, which were near 12% of everything screened.
SARS PLP yeast – SARS-CoV PLP inhibition in yeast | Potency, µM (top dose mostly 32.9 µM), for the others: at the highest dose activity, positive = growth rescue, usual class: activators | actives 0.19% (n = 330,000) | S. cerevisiae expressing SARS-CoV PLpro, growth rescue | AID 485353; also: potency is read from the fitted curve at half-maximal effect; 0% is about no effect; nearly all actives have a fitted effect of over 55% in size
CHX counter – affects cycloheximide protein synthesis inhibition readout, counter-screen. actives 12% (n = 300,000). max response, %. cell reporter, cycloheximide protein synthesis inhibition counterscreen; in the data active = max response mostly above about 13%, no sharp cut-off; inactive = mostly below about 14%; also: read at 38.3 µM for the half of the compounds with a filed dose; 0% is about no effect
Shiga toxin inh – Shiga toxin inhibition. actives 9.2% (n = 290,000). Vero cells, Shiga toxin protein synthesis inhibition reporter. inhibition, % at 38.7 µM; in the data active = inhibition mostly above about 28%, no sharp cut-off; inactive = mostly below about 43%; also: 0% is about no effect
NS1 function inh – influenza NS1 inhibition | Potency, µM (series often up to 46.1 µM), without a hit: top-dose activity, positive = more growth | actives 0.4% (n = 270,000) | AID 2326; also: potency is read from the fitted curve at half-maximal effect; actives are rising curves; nearly all actives have a fitted effect of over 50% in size
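S. cerevisiae expressing influenza A NS1, grown in glucose, washed, then diluted 1:100 into pH 6.0 -URA galactose medium with 23 nl compound. Growth recovery read as OD600; NS1-free strain serves as control.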
Numbers without * were called inactive. Unless noted, calls follow the shape of the full dose curve.

For O=C(NCCc1nnc2ccc(NCCCN3CCOCC3)nn12)c1ccccc1 the results were SARS PLP yeast -2%, CHX counter -4, Shiga toxin inh -11 and NS1 function inh -8%.
`COc1ccc(/C=C2\CCC(C3CCCC3)C2=O)cc1` (stereo not drawn) gave SARS PLP yeast 0%, CHX counter 51*, Shiga toxin inh 93* and NS1 function inh 0%.
Screening Cc1cccc(C(=O)NC(=S)Nc2ccccc2C(F)(F)F)c1 returned SARS PLP yeast 13%, CHX counter 9, Shiga toxin inh 36 and NS1 function inh 10%.
Screening CC(C)CC(NS(=O)(=O)c1cccc(C(=O)O)c1)C(=O)O (stereo not drawn) returned SARS PLP yeast 2%, CHX counter -2 and Shiga toxin inh 8.
Screening CCCCCC(=O)Nc1ccc(-c2csc(N)n2)cc1 returned SARS PLP yeast 0%, CHX counter 57* and Shiga toxin inh 123*.
`COc1cccc(Cn2cnc3c(NS(=O)(=O)c4cc(Cl)ccc4Cl)c(C)c(C)cc32)c1` gave SARS PLP yeast 3%, CHX counter -3, Shiga toxin inh -2 and NS1 function inh inconclusive.
Screening O=C(Nc1nc(-c2cccs2)cs1)c1cccc(S(=O)(=O)N2CCCCCC2)c1 returned SARS PLP yeast 5%, CHX counter 21*, Shiga toxin inh 99* and NS1 function inh inconclusive.
`COC(=O)c1c(C)oc(C)c1S(=O)(=O)NC(c1ccccc1)c1ccccc1` gave SARS PLP yeast -6%, CHX counter -1, Shiga toxin inh 17 and NS1 function inh -3%.
Screening Cc1cccc(NC(=S)NC(=O)Cc2ccccc2)c1C returned SARS PLP yeast 7%, CHX counter 8, Shiga toxin inh 15* and NS1 function inh 10%.
Screening O=C(/C(=C/O)N=Nc1ccccc1Cl)c1ccccc1 returned SARS PLP yeast -3%, CHX counter 31* and Shiga toxin inh 98.
`O=C(Cc1c(F)cccc1Cl)Nc1ccccc1-c1ccccc1` gave SARS PLP yeast 9%, CHX counter -4, Shiga toxin inh 1 and NS1 function inh 2%.
`c1ccc(-c2n[nH]c(-c3ccccc3)c2-c2nc3ccccc3[nH]2)cc1` gave SARS PLP yeast 2%, CHX counter -3, Shiga toxin inh -13 and NS1 function inh -8%.
For O=C(CSc1ccc(F)cc1)N1CCOCC1 the results were SARS PLP yeast 1%, CHX counter -3, Shiga toxin inh -3 and NS1 function inh -1%.
For CC(=O)N1CCN(c2ncnc3ccccc23)CC1 the results were SARS PLP yeast 19%, CHX counter -2, Shiga toxin inh -12 and NS1 function inh 10%.
For O=C(O)c1ccc(-c2ccc3cc(C45CC6CC(CC(C6)C4)C5)c(O)cc3c2)cc1 the results were CHX counter 45* and Shiga toxin inh 28*.
For Cc1cc(N2CCC(C)CC2)nc(SCC(=O)c2ccccc2)n1 the results were SARS PLP yeast -21%, CHX counter 13*, Shiga toxin inh 29* and NS1 function inh -34%.
Screening CCN1CCN(c2ccc(NC(=O)c3ccco3)cc2Cl)CC1 returned SARS PLP yeast -1%, CHX counter 27*, Shiga toxin inh 59* and NS1 function inh -3%.
`COC(=O)c1ccc(C#Cc2ccccc2)o1` gave SARS PLP yeast -1%, CHX counter 56*, Shiga toxin inh 31 and NS1 function inh -9%.
For O=C1NC2(CCCC2)C(=O)N1CC(=O)N(Cc1ccccc1)c1ccccc1 the results were SARS PLP yeast 1%.
For CC(=O)Nc1ccc(N/C=C/C(=O)c2ccccc2)cc1 the results were SARS PLP yeast 0%, CHX counter 37*, Shiga toxin inh 53* and NS1 function inh -4%.
COC(=O)c1ccc(NC(=O)C(OC)c2ccccc2)cc1 (stereo not drawn) was read as SARS PLP yeast -1%, CHX counter 17*, Shiga toxin inh 22 and NS1 function inh 2%.
Screening CC(C)COC(=O)NCCOC(=O)Nc1cccc(Cl)c1 returned SARS PLP yeast -1%, CHX counter 1, Shiga toxin inh 2 and NS1 function inh -49%.
Screening Cc1ccc(S(=O)(=O)N2[C@@H](c3cccc(C)c3)C(C(=O)O)=C[C@H]2C(C)(C)C)cc1 returned SARS PLP yeast -6%.
`COc1cccc(Nc2ccc(C(=O)O)cc2N)c1` gave SARS PLP yeast -2%, CHX counter 62*, Shiga toxin inh 74* and NS1 function inh 6%.
Screening COc1cc2c(cc1OC)/C(=C/C(=O)c1ccc(OC)c([N+](=O)[O-])c1)NCC2 returned SARS PLP yeast -1%, CHX counter 11*, Shiga toxin inh 19 and NS1 function inh 4%.
CC1CN(C(=O)Nc2ccc3snnc3c2)c2ccccc21 (stereo not drawn) was read as SARS PLP yeast -26%, CHX counter 27*, Shiga toxin inh 36* and NS1 function inh -36%.
CCOc1ccc(C2C(C(=O)c3ccco3)=C(O)C(=O)N2CCN2CCOCC2)cc1OCC (stereo not drawn) was read as SARS PLP yeast 11%, CHX counter 5, Shiga toxin inh -4 and NS1 function inh 1%.
For COc1ccc(NS(=O)(=O)c2c(C)[nH]c(=O)[nH]c2=O)cc1OC the results were SARS PLP yeast 1%, CHX counter -5, Shiga toxin inh -12 and NS1 function inh -1%.
O=C(NC1CCOc2ccccc21)c1ccc(=O)[nH]c1 (stereo not drawn) was read as SARS PLP yeast 0%, CHX counter -2, Shiga toxin inh 4 and NS1 function inh 12%.
CSc1cccc(NC(=O)/C=C/c2ccco2)c1 was read as SARS PLP yeast -6%, CHX counter 55* and Shiga toxin inh 110*.
Screening NNC(=S)NC1CCCCC1 returned SARS PLP yeast 3%, CHX counter 13*, Shiga toxin inh 43* and NS1 function inh -1%.
C[C@H](NC(=O)[C@@H]1CSC2c3ccccc3C(=O)N21)C(=O)NCc1c(F)cccc1Cl (stereo partly drawn) was read as SARS PLP yeast 0%, CHX counter 1, Shiga toxin inh 28 and NS1 function inh -7%.
`Cc1nn(CC(=O)NC(=O)c2ccccc2)c(C)c1[N+](=O)[O-]` gave SARS PLP yeast 3%.
Screening Cc1ccnc(NC(=O)CNC(=O)c2ccc3c(c2)OCO3)c1 returned SARS PLP yeast 3%, CHX counter 26*, Shiga toxin inh 45* and NS1 function inh 1%.
Screening CCOc1ccccc1/C=C(\C(=O)O)c1ccc(S(=O)(=O)N2CCCCC2)s1 returned SARS PLP yeast 0%.
O=S(=O)(c1cccs1)N1CCN(c2ccc(O)cc2)CC1 was read as SARS PLP yeast -1%, CHX counter 15*, Shiga toxin inh 1 and NS1 function inh 1%.
For CCCCCC(=O)Nc1ccc(-c2nnc3n2CCCCC3)cc1 the results were SARS PLP yeast 3%, CHX counter 2, Shiga toxin inh -19 and NS1 function inh -6%.
`CC(=O)Nc1ccc(C2=NN(c3ccccc3)C(c3cccs3)C2)cc1` (stereo not drawn) gave SARS PLP yeast -2%, CHX counter 70* and Shiga toxin inh 88*.
